About 83,000 compounds went through this panel and 20% of them were active in at least one assay; those are over-represented in the sample as a whole.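 Compound tested at a single concentration for 48 hours in 96-well plates; a percent growth value below 10 was scored as active.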 A number with no mark means an inactive call. Active and inactive are the calls of the source.
Columns and labels:
Test in all cases: NCI-60 one-dose screen, 48 h (100 = growth as untreated, 0 = no growth, -100 = all killed)
Settings in all cases: 10 µM unless noted
DU-145 prostate = tested on: DU-145 prostate
K-562 leukemia = tested on: K-562 leukemia
MALME-3M melanoma = tested on: MALME-3M melanoma
MDA-MB-231 breast = tested on: MDA-MB-231 breast
RXF 393 renal = tested on: RXF 393 renal
SF-268 CNS = tested on: SF-268 CNS
SF-295 CNS = tested on: SF-295 CNS
SF-539 CNS = tested on: SF-539 CNS
UACC-257 melanoma = tested on: UACC-257 melanoma
M14 melanoma = tested on: M14 melanoma

Row | Compound | growth (DU-145 prostate) | growth (K-562 leukemia) | growth (MALME-3M melanoma) | growth (MDA-MB-231 breast) | growth (RXF 393 renal) | growth (SF-268 CNS) | growth (SF-295 CNS) | growth (SF-539 CNS) | growth (UACC-257 melanoma) | growth (M14 melanoma)
1 | Cc1ccccc1-n1nnc(C(=O)Nc2ccc(-c3ccccc3)cn2)c1C | 54.3% [50 µM] | 26.5% [50 µM] | 39.6% [50 µM] | 63.1% [50 µM] | 74.7% [50 µM] | 68.7% [50 µM] | 38.9% [50 µM] | 72.3% [50 µM] | 25.5% [50 µM] | 41.8% [50 µM]
2 | COc1ccc(-c2c3c(N)c4c(nc3nc3c2c(C)nn3-c2ccccc2)CCCCC4)cc1 | 91.6% | 24.5% | 101% | 105% | 106% | 94.5% | 85% | 93.9% | 93.9% | 88.9%
3 | CCOC(=O)c1cn2c3c(cc(F)cc3c1=O)C(CC)c1ccccc1C2 (stereo not given) | 104% | 78.1% | 90.8% | 104% | 118% | 96.8% | 91.5% | 97.5% | 96.3% | 114%
4 | Cc1c(C(=O)Nc2nc(-c3ccccc3)cs2)nnn1-c1ccccc1Br | 51.8% [50 µM] | 20.3% [50 µM] | 17.5% [50 µM] | 44% [50 µM] | 76.4% [50 µM] | 61.5% [50 µM] | 31.2% [50 µM] | 63.8% [50 µM] | 13.2% [50 µM] | 43.1% [50 µM]
5 | COC(=O)CCC(=O)c1ccccc1 | 106% | 96.9% | 158% | 111% | 139% | 107% | 91.8% | 99.9% | 106% | 103%
6 | COC(=O)c1c2c(c(C)[n+]([O-])c1C)C(=O)C=C(NCc1cccc(Cl)c1)C2=O | -98.3% (active) | -1.12% (active) | -96.9% (active) | -27.3% (active) | -32.1% (active) | -0.347% (active) | -96% (active) | -91.7% (active) | -88.5% (active) | -79.6% (active)
7 | COc1ccc(-c2c(-c3cc4c(c(OC)c3OC)OCO4)noc2N)cc1 | 12.2% | 16.1% | 56.7% | 48.7% | -13.6% (active) | 45.8% | 2.69% (active) | 1.11% (active) | 66.8% | 12.6%
8 | CC1(C)N=C(N)N=C(N)N1c1cccc(/C=C/C=C/c2cccc([N+](=O)[O-])c2)c1 | 73% | 20.6% | 66.3% | 81.3% | 90.4% | 42.5% | 83.8% | 15.9% | 41.4% | 74.5%
9 | Cc1ccc(-c2nnc(COc3ccc(-c4nnc(N)s4)cc3)o2)cc1 | 100% | 91.1% | 67.6% | 87.8% | 58% | 79.6% | 7.56% (active) | 109% | 112% | 88.1%
10 | O=C(Nc1ccccc1)Oc1cccc2cccnc12 | 92.9% | 44.9% | 108% | 96.7% | 116% | 87.6% | 83.9% | 95.5% | 75.6% | 57.6%
11 | COc1ccc(-c2nc3sccn3c2/C=C/C(=O)c2cc(OC)c(OC)c(OC)c2)cc1OC | 6.29% (active) | 13.9% | 37.7% | 31.7% | -1.12% (active) | 28.2% | 5.22% (active) | 24.6% | 24.5% | 7.09% (active)
12 | O=C(CCc1nnc2sc(/C=C\c3ccccc3)nn12)c1nc2ccccc2[nH]1 | 98% | 2.17% (active) | 93.8% | 83% | 108% | 107% | 83.8% | 65.9% | 94.9% | 90.7%
13 | COc1ccc(/C=N/OCC(O)CNCc2ccccc2)cc1OC1CCCC1 (stereo not given) | 105% | 78% | 106% | 101% | 95.5% | 91.7% | 103% | 98% | 97.2% | 98.4%
14 | COc1ccc(-c2nn(-c3ccc(NC(=O)c4ccc(Cl)c(Cl)c4)cc3)cc2-c2ccncc2)cc1Cl | 68.4% | 5.86% (active) | 43% | -16.3% (active) | -82.1% (active) | 49.2% | -31.5% (active) | 26% | 93.3% | 6.62% (active)
